Data reported in PubChem BioAssay (NCI).
About 83,000 compounds went through this panel and 20% of them were active in at least one assay; those are over-represented in the sample as a whole.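 Note: values are percent growth. 100 is the growth of untreated cells, values between 100 and 0 indicate rising inhibition; between -100 and 0 indicates cell death.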 The source made the active and inactive calls. Rule for the calls: active = growth percent below 10; inactive = the rest.

Columns and labels:
Test in all cases: NCI-60 one-dose screen, 48 h (100 = growth as untreated, 0 = no growth, -100 = all killed)
Settings in all cases: 10 µM unless noted
BT-549 breast = system: BT-549 breast
MDA-MB-435 melanoma = system: MDA-MB-435 melanoma
SW-620 colon = system: SW-620 colon
MCF7 breast = system: MCF7 breast
HCT-116 colon = system: HCT-116 colon
HCC-2998 colon = system: HCC-2998 colon
KM12 colon = system: KM12 colon

Measured: growth

COc1ccc(C(=O)Nc2nc(-c3ccc(Cl)cc3)cs2)cc1
inactive: BT-549 breast 105% | MDA-MB-435 melanoma 97.7% | SW-620 colon 96.3% | MCF7 breast 92.9% | HCT-116 colon 109% | HCC-2998 colon 112% | KM12 colon 99.2%

CSc1ncc2ncn(C3OC(CO)C(O)C3O)c2n1 (stereo not drawn)
inactive: BT-549 breast 118% | MDA-MB-435 melanoma 104% | SW-620 colon 96.5% | MCF7 breast 122% | HCT-116 colon 102% | HCC-2998 colon 124% | KM12 colon 113%

CCCCCCCCCCCCNc1ncnc2[nH]ncc12
inactive: BT-549 breast 62.9% | MDA-MB-435 melanoma 71.7% | SW-620 colon 83.1% | MCF7 breast 59% | HCT-116 colon 53.3% | HCC-2998 colon 92.4% | KM12 colon 79.2%

CC(=O)Oc1ccc(C23c4ccccc4C2(OC(C)=O)c2cc(OC(C)=O)ccc23)cc1 (stereo not drawn)
inactive: BT-549 breast 106% | MDA-MB-435 melanoma 97.9% | SW-620 colon 80.3% | MCF7 breast 49.5% | HCT-116 colon 61.6% | HCC-2998 colon 59.2% | KM12 colon 46.2%

C[C@]12CC[C@@H]3c4ccc(O)cc4CC[C@H]3[C@@H]1CC[C@@H]2NS(=O)(=O)c1cccc(Br)c1
inactive: BT-549 breast 69.2% | MDA-MB-435 melanoma 48.4% | SW-620 colon 81.4% | MCF7 breast 37.5% | HCT-116 colon 44.2% | HCC-2998 colon 89.4% | KM12 colon 51.2%

COc1ccc2c(c1)C(=O)/C(=C/c1ccc([N+](=O)[O-])s1)O2
active: BT-549 breast -52.9% | MDA-MB-435 melanoma -70.4% | SW-620 colon -69.7% | MCF7 breast 3% | HCT-116 colon -0.508% | HCC-2998 colon -6.91% | KM12 colon -19.3%

CC(c1ccccn1)C(C)(O)C(C)c1ccccn1 (stereo not drawn)
inactive: BT-549 breast 108% | MDA-MB-435 melanoma 104% | SW-620 colon 112% | MCF7 breast 103% | HCT-116 colon 108% | HCC-2998 colon 104% | KM12 colon 105%

COc1cc2c(cc1OCCCOc1ccc(-c3cc4ccccc4c4ccccc34)cc1)N=C[C@@H]1CCCN1C2=O
active: BT-549 breast -50.8% | MDA-MB-435 melanoma -30.8% | SW-620 colon -43.8% | MCF7 breast -75.1% | HCT-116 colon -23.1% | HCC-2998 colon 2.28% | KM12 colon -20.4%

CC1=C(C(=O)Nc2ccccc2)C(c2ccc3c(c2)OCCO3)NC(=O)N1 (stereo not drawn)
inactive: BT-549 breast 95.9% | MDA-MB-435 melanoma 102% | SW-620 colon 105% | MCF7 breast 94.7% | HCT-116 colon 97.6% | HCC-2998 colon 103% | KM12 colon 100%

Clc1ccc2c(Nc3ccc4oc(NCCN5CCCC5)nc4c3)ccnc2c1
inactive: BT-549 breast 95.1% | MDA-MB-435 melanoma 101% | SW-620 colon 78.4% | MCF7 breast 68.9% | HCT-116 colon 55.7% | HCC-2998 colon 76% | KM12 colon 81.7%

COc1cc(/C=C/c2nnc(-c3cc(-c4ccccc4)n[nH]3)o2)cc(OC)c1OC
inactive: BT-549 breast 112% | MDA-MB-435 melanoma 102% | SW-620 colon 115% | MCF7 breast 92% | HCT-116 colon 119% | HCC-2998 colon 98.3% | KM12 colon 103%

COc1ccc2c(c1)/C(=C\c1c[nH]c3ccc(F)cc13)C(=O)N2
inactive: BT-549 breast 106% | MDA-MB-435 melanoma 91.5% | SW-620 colon 107% | MCF7 breast 60.3% | HCT-116 colon 80% | HCC-2998 colon 92.7% | KM12 colon 21.1%

COC(=O)[C@]1(CCSC)N[C@H](c2cn(-c3ccccc3)nc2C)[C@@H]2C(=O)N(c3ccccc3)C(=O)[C@@H]21
inactive: BT-549 breast 95.5% | MDA-MB-435 melanoma 106% | SW-620 colon 107% | MCF7 breast 98.5% | HCT-116 colon 98.3% | HCC-2998 colon 95.2% | KM12 colon 107%

COc1ccc2c(c1)nc(N)c1c3cc(C)c(C)cc3cn21
inactive: BT-549 breast 94.5% | SW-620 colon 41.9% | MCF7 breast 16.3% | HCT-116 colon 49.6% | HCC-2998 colon 85.9% | KM12 colon 46.8%
active: MDA-MB-435 melanoma -18%

COc1ccc(OC)c2c1[nH]c(=O)c1c3ccccc3cn21
active: BT-549 breast -11.6% | MDA-MB-435 melanoma -97.9% | SW-620 colon -59.8% | MCF7 breast -78.5% | HCT-116 colon -71.5% | HCC-2998 colon -77.4% | KM12 colon -52.6%

CCOC(=O)C1=NN(c2ccc(Cl)cc2)C2C3N(c4ccc(Cl)cc4)N=C(C(=O)OCC)N3c3ccccc3N12 (stereo not drawn)
inactive: BT-549 breast 123% | MDA-MB-435 melanoma 100% | SW-620 colon 110% | MCF7 breast 85.7% | HCT-116 colon 87.9% | HCC-2998 colon 97.5% | KM12 colon 103%

CN1C(=O)/C(=C/c2nc(-c3cccc(F)c3)n3ccccc23)c2ccccc21
inactive: BT-549 breast 90.9% | MDA-MB-435 melanoma 93.6% | SW-620 colon 84.6% | MCF7 breast 44.3% | HCT-116 colon 44.5% | HCC-2998 colon 99.4% | KM12 colon 94.1%

O=C(CCc1nnc(Cn2ccnc2)o1)c1nc2ccccc2[nH]1
inactive: BT-549 breast 114% | MDA-MB-435 melanoma 111% | SW-620 colon 109% | MCF7 breast 106% | HCT-116 colon 106% | HCC-2998 colon 108% | KM12 colon 111%

CCOc1cc(C(C)(C)C)ccc1C1=N[C@H](c2ccc(Cl)cc2)[C@H](c2ccc(Cl)cc2)N1C(=O)N1CCN(CC#Cc2cccc3c2CN([C@@H]2CCC(=O)NC2=O)C3=O)CC1
inactive: BT-549 breast 22.9% | MDA-MB-435 melanoma 33.6% | SW-620 colon 26.9% | HCT-116 colon 17.8% | HCC-2998 colon 25.3% | KM12 colon 26.3%
active: MCF7 breast 8.49%

COc1cc(C2CC(c3ccc(C)cc3)=NN2C(C)=O)ccc1Oc1ccnc2cc(Cl)ccc12 (stereo not drawn)
inactive: BT-549 breast 59.1% | MDA-MB-435 melanoma 100% | SW-620 colon 66.3% | MCF7 breast 73.6% | HCT-116 colon 52.8% | HCC-2998 colon 83.3% | KM12 colon 85.3%

CCc1[nH]nc(-c2ccc(OC)cc2)c1-c1ccccc1OCCN(CC)CC
inactive: BT-549 breast 87.7% | MDA-MB-435 melanoma 101% | SW-620 colon 104% | MCF7 breast 93.2% | HCT-116 colon 83.9% | HCC-2998 colon 103% | KM12 colon 106%

COC(=O)CCC1=C(C)/C(=C/c2[nH]c(-c3ccc[nH]3)cc2OC)N=C1C
active: MDA-MB-435 melanoma -13.5% | SW-620 colon 8.99% | MCF7 breast 1.82% | HCT-116 colon -61.8% | HCC-2998 colon 9.8% | KM12 colon 5.49%
inactive: BT-549 breast 14.3%

COc1ccc2c3c(c(OCCCN(C)C)nc2c1)-c1ccc(Cl)cc1C3=O
inactive: BT-549 breast 92.5%
active: MDA-MB-435 melanoma -7.72% | SW-620 colon -78.7% | MCF7 breast -82.3% | HCT-116 colon -90.9% | HCC-2998 colon -95.2% | KM12 colon -32.2%

CCN1C[C@@H](C)n2c(c(O)c3c(=O)n(Cc4ccc(F)c(Cl)c4)nc(C(=O)NC)c32)C1=O
active: BT-549 breast 9.6%
inactive: MDA-MB-435 melanoma 27.4% | SW-620 colon 21.1% | MCF7 breast 53.6% | HCT-116 colon 16.3% | HCC-2998 colon 14.7% | KM12 colon 21%
